Unmarked numbers belong to inactive results. Calls of active or inactive are those of the source. The call rests on the fitted dose curve; in most records, active means well fitted inhibition curve with a large enough effect; inconclusive means small, poorly fitted or top-dose-only effect; inactive means flat fitted curve, though single readings scatter.
molecular target: Luciferin 4-monooxygenase (Photinus pyralis) (UniProt P08659); assay: Primary firefly luciferase (FLuc) qHTS assay for identification of artifact compounds. (AID 1845220); details: purified firefly luciferase, luminescence, 5 min; series mostly up to 54.1 µM; activity change, negative = inhibition: at the top concentration; further: nearly all actives have a fitted effect of over 60% in size;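 on activity change, negative = inhibition: plate controls were DMSO vehicle for no effect and no enzyme for full effect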
Summary of the method: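 D-luciferin and ATP (10 uM each, final) in Tris acetate buffer pH 7.6 were incubated with compounds for 15 min at room temperature. The reaction was started with 10 nM Photinus pyralis luciferase and luminescence read after 5 min. Percent inhibition was fitted to a 4-parameter Hill equation.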

SMILES | activity change, negative = inhibition | outcome
CC1(C)CC[C@]2(C(=O)O)[C@H](O)C[C@]3(C)C(=CCC4[C@@]5(C)CC[C@H](O[C@@H]6OC[C@@H](O)[C@H](O)[C@H]6O)[C@@](C)(C(=O)O)C5CC[C@]43C)[C@@H]2C1 (some centres undefined) | 3.64% [at 25.7 µM] | 
CCC(CC)CC1(C(=O)Nc2ccccc2SC(=O)C(C)C)CCCCC1 |  | inactive
COc1cc(CO)ccc1O[C@@H]1O[C@H](CO)[C@@H](O)[C@H](O)[C@H]1O | -0.188% | 
COc1cc(C2CC(=O)Nc3c2cc(Br)c2ccccc32)cc(OC)c1OC (centres undefined) |  | inactive
CC1(C)CC[C@]2(C(=O)O[C@@H]3O[C@H](CO)[C@@H](O)[C@H](O)[C@H]3O)CC[C@]3(C)C(=CCC4[C@@]5(C)C[C@@H](O)[C@H](O)[C@@](C)(CO)C5[C@H](O)C[C@]43C)C2C1 (some centres undefined) | -10.8% [at 25.7 µM] | 
CC(C)(OC1OC(CO)C(O)C(O)C1O)C1CCC(O)(CO)C2CC(=O)C(C)(O)C2C1 (centres undefined) | 3.74% [at 25.7 µM] | 
CC(=O)OC/C(=C/C(=O)O)CC[C@@H]1C(C)=CC(=O)[C@@H]2C(C)(C)CCC[C@@]12C | 0.314% | 
C[C@@H]1O[C@@H](O[C@@H]2\C=C/C=C\C=C/C=C\C[C@H](C)OC(=O)/C=C\[C@H]3O[C@@H]3C[C@H](O)C[C@]3(O)C[C@@H](O)[C@@H](C(=O)O)[C@H](C2)O3)[C@H](O)[C@H](N)[C@@H]1O | 4.34% | 
CC(=O)OC1C(CO)OC(O[C@H]2[C@H](OC(=O)[C@]34CCC(C)(C)C[C@H]3C3=CCC5[C@@]6(C)CC[C@H](O[C@@H]7O[C@H](C(=O)O)[C@@H](O)[C@H](O[C@@H]8OC[C@@H](O)[C@H](O)[C@H]8O)[C@H]7O[C@@H]7O[C@H](CO)[C@H](O)[C@H](O)[C@H]7O)[C@@](C)(C=O)C6CC[C@@]5(C)[C@]3(C)C[C@H]4O)O[C@H](C)[C@H](OC3OC(C)C(OC4OCC(O)C(O)C4O)C(O)C3O)[C@@H]2O)C(O)C1O (some centres undefined) | 2.42% [at 11.6 µM] | 
O=C(/C=C/c1ccc(O)cc1)OC[C@H]1O[C@@H](O/C(=C\c2ccccc2)C(=O)O)[C@H](O)[C@@H](O)[C@@H]1O | 0.337% [at 25.7 µM] | 
CC(C)(O)c1ccc2c(c1)C(=O)C[C@H]1[C@](C)(C(=O)O)CCC[C@]21C | -2.3% | 
O=C(O)c1cc(O[C@@H]2O[C@H](CO)[C@@H](O)[C@H](O)[C@H]2O)ccc1O |  | inactive
C/C=C1/C[N+](C)([O-])C2Cc3c([nH]c4ccccc34)C(=O)CC1C2C(=O)OC (centres undefined) |  | inactive
COc1cc(Cc2cnc(N)nc2N)c(C(C)C)cc1OC | 1.63% | 
CC1(CO)CC(O)C2(C)CCC3(C)C(=CCC4C5(C=O)CCC(OC6OC(C(=O)O)C(O)C(O)C6OC6OC(C(=O)O)C(O)C(O)C6O)C(C)(C)C5CCC43C)C2C1 (centres undefined) | -10.9% [at 11.6 µM] | 
CC(/C=C/C=C(\C)C(=O)O[C@@H]1O[C@H](CO[C@@H]2O[C@H](CO)[C@@H](O)[C@H](O)[C@H]2O)[C@@H](O)[C@H](O)[C@H]1O)=C\C=C\C=C(C)\C=C\C=C(/C)C(=O)O[C@@H]1C[C@](O)(C(=O)O)C[C@@H](O)[C@H]1OC(=O)/C=C/c1ccc(O)c(O)c1 | -0.112% [at 11.6 µM] | 
CC1CCC2(C(=O)O)CCC3(C)C(=CCC4C5(C)CCC(O)C(C)(C(=O)O)C5CCC43C)C2C1(C)O (centres undefined) | 4.62% [at 25.7 µM] | 
Cc1nc2cc(-c3cc(F)cc(C#N)c3)ccc2s1 |  | inactive
C=C1[C@H]2CCC3[C@]4(C)CCC[C@@](C)(C(=O)O)C4CC[C@]3(C2)[C@H]1OC(C)=O (some centres undefined) | 0.701% | 
COC(=O)C1=COC(O[C@@H]2O[C@H](CO)[C@@H](O)[C@H](O)[C@H]2O)[C@@H]2[C@@](C)(O)[C@@H](OC(=O)/C=C/c3ccccc3)C[C@]12O (some centres undefined) | 0.112% [at 25.7 µM] | 

SMILES | activity change, negative = inhibition | outcome
COC1OC(=O)C2=C1C1(C)CCCC(C)(C)C1CC2O (centres undefined) |  | inactive
COc1cc(-c2ccc(O)cc2)c(OC)c(O)c1C1=CC(=O)OC1CC(=O)O (centres undefined) | -10.8% | 
COc1cc(/C=C/C(=O)O[C@H]2[C@@H]3C=CO[C@@H](O[C@@H]4O[C@H](CO)[C@@H](O)[C@H](O)[C@H]4O)[C@@H]3[C@@]3(CO)O[C@@H]23)ccc1O | 1.55% [at 25.7 µM] | 
CC(C)(O)/C=C/C(=O)[C@](C)(O)[C@H]1[C@H](O)C[C@@]2(C)[C@@H]3CC=C4[C@@H](C=C(O[C@@H]5O[C@H](CO)[C@@H](O)[C@H](O)[C@H]5O)C(=O)C4(C)C)[C@]3(C)C(=O)C[C@]12C |  | inactive [at 25.7 µM]
CNc1nc(Cc2ccccc2)nc2c1CCNC[C@@H]2C | 3.26% | 
O=C(c1ccc(Cl)c([N+](=O)[O-])c1)N1CCN(c2ccccc2F)CC1 |  | inactive
Cc1ccc([C@@H]2CC=C(C(=O)O)[C@H](c3ccc(C(C)(C)C)cc3)N2S(=O)(=O)c2ccc(C)cc2)cc1 |  | inactive
C[C@@H]1O[C@@H](O[C@H]2[C@@H]3C=CO[C@@H](O[C@@H]4O[C@H](CO)[C@@H](O)[C@H](O)[C@H]4O)[C@@H]3[C@@]3(CO)O[C@@H]23)[C@H](OC(=O)/C=C/c2ccc(O)cc2)[C@H](O)[C@H]1O | 3.07% [at 25.7 µM] | 
C=C(C(=O)O)C1CC(O)C2(C)CCCC(C)(O)C2C1 (centres undefined) |  | inactive
CC1=C2C[C@H]3OC(=O)[C@H](O)[C@@]4(O)[C@@H](C)[C@@H](O)[C@H](O)C([C@@]2(C)[C@H](O)[C@@H](O)C1)[C@@]34C (some centres undefined) | 2.07% | 
C[C@@H]1O[C@@H](O[C@H]2[C@@H]3C=CO[C@@H](O[C@@H]4O[C@H](CO)[C@@H](O)[C@H](O)[C@H]4O)[C@@H]3[C@@]3(CO)O[C@@H]23)[C@H](O)[C@H](O)[C@H]1OC(=O)/C=C/c1ccc(O)cc1 | -8.31% [at 25.7 µM] | 
COc1ccc(CC(=O)NCc2ccccc2-c2ccccc2C(=O)NCCc2cccnc2)cc1 | -0.0157% | 
CC1(C)CC[C@]2(C(=O)O)CC[C@]3(C)C(=CCC4[C@@]5(C)C[C@@H](O)[C@H](O)[C@@](C)(CO)C5[C@H](O)C[C@]43C)[C@@H]2C1 (some centres undefined) | 1.17% [at 25.7 µM] | 
CC1(C)CCC[C@@]2(C)[C@H]1[C@H](O)C=C(CO)[C@]2(O)CO | 1.06% | 
Cc1occc(=O)c1O[C@@H]1O[C@H](CO)[C@@H](O)[C@H](O)[C@H]1O | 3.06% | 
CC(C(=O)Nc1cc(C#N)ccc1CCCC(=O)O)c1ccc(F)c2ccccc12 (centres undefined) |  | inactive
CC(=O)OC(C)(C)/C=C/C(=O)[C@](C)(O)C1[C@H](O)C[C@@]2(C)[C@@H]3CC=C4[C@@H](C[C@H](O[C@@H]5O[C@H](CO)[C@@H](O)[C@H](O)[C@H]5O)C(=O)C4(C)C)[C@]3(C)C(=O)C[C@]12C (some centres undefined) | 2.46% [at 25.7 µM] | 
CC(C)=CCC[C@](C)(O[C@@H]1O[C@H](CO[C@@H]2O[C@@H](CO)[C@H](O)[C@H]2O[C@@H]2OC[C@@H](O)[C@H](O)[C@H]2O)[C@@H](O)[C@H](O)[C@H]1O)[C@H]1CC[C@]2(C)[C@@H]1[C@H](O)CC1[C@@]3(C)CC[C@H](O[C@@H]4O[C@H](CO)[C@@H](O)[C@H](O)[C@H]4O[C@@H]4O[C@H](CO)[C@@H](O)[C@H](O)[C@H]4O)C(C)(C)C3CC[C@]12C (some centres undefined) | 0.984% [at 11.6 µM] | 
C=C1C[C@]23C[C@@]1(O)CC[C@H]2[C@@]12C=C[C@H](O)[C@@](C)(C(=O)O1)[C@H]2[C@@H]3C(=O)O | 2.47% | 
